PubChem BioAssay AID1159580 (chemical genetic matrix, 2015)
Hit rate of the full screen: of about 5,500 compounds, about 2,000 (36%) were called active. About 18% were inconclusive and are not listed. No stated cut-off is given here; in the data, active means normalized growth mostly below about 0.91 (no sharp cut-off); inconclusive means no clear call, values can overlap the other calls; inactive means mostly above about 0.92. This is one part of the list.

Test: chemical genetic growth profiling, strain panel (AID 1159580);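 further: tested at 20 µM; growth read once vehicle control cultures reached saturation at 30 °C; 1 = growth at the plate median or of vehicle wells; lower values mean less growth of the strain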
Conditions: S. cerevisiae deletion strains, growth OD

Measured: normalized growth

CC(C)NC[C@H](O)COc1cccc2[nH]ccc12
inactive: locus YAL013W, strain DEP1, active compounds read low 0.999 | locus YAL040C, strain CLN3, active compounds read low 0.984 | locus YCL061C, strain MRC1 (second series), active compounds read low 1.01 | locus YDR363W, strain ESC2, active compounds read low 0.994 | locus YER002W, strain NOP16, active compounds read low 0.969 | locus YNL153C, strain GIM3, active compounds read low 1.01 | locus YNL175C, strain NOP13, active compounds read low 1.01 | locus YNL197C, strain WHI3, active compounds read low 1.01 | locus YNL224C, strain SQS1, active compounds read low 1.01 | locus YNL322C, strain KRE1, active compounds read low 0.999 | locus YOR083W, strain WHI5 (second series), active compounds read low 1.05 | locus YPL241C, strain CIN2, active compounds read low 1
